AI-2 QS mod: Vibrio harveyi AI-2 quorum sensing modulators, primary screen, JMH597 strain, luminescence/OD600 ratio; Vibrio harveyi JMH597 AI-2 luminescence/OD600 ratio, 9 h; active compounds read low; strain lacks LuxN and CqsS sensors; 0 = neutral-control median; activity change, % at 7.5 µM; 300,000 compounds, 0.4% hits; AID 2094, 2009; in the data active means activity change below about -75%, passing the limit was not always enough;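 further: luminescence divided by OD600 gain over 9 h not by final OD600 alone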
NTR1 agonist: agonists of human NTR1, primary screen, imaging, U2OS cells, beta-arrestin-GFP, high content. 330,000 compounds, 0.17% hits. Neurotensin receptor type 1 (Homo sapiens), P30989. NTR1-U2OS beta-arrestin-GFP spot imaging, agonist mode. AID 493036, 2011. activation, % at 20 µM;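 active means activation at or above 40% of the spot to cytoplasm intensity ratio, with at least 20 cells analyzed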;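 further: 0% = DMSO without peptide and 100% = 100 nM NTR1 peptide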
Target sequence (P30989 whole entry, looked up): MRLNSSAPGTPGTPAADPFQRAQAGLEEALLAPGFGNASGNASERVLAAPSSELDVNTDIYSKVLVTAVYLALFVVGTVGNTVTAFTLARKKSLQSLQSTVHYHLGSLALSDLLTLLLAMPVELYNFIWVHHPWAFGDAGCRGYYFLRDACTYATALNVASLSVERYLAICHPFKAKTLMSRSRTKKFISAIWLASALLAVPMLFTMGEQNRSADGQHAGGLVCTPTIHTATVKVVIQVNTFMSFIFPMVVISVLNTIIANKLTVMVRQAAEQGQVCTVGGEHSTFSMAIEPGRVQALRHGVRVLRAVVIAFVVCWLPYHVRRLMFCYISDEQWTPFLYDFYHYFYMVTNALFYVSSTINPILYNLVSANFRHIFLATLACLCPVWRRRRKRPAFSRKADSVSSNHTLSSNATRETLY
Mot1-301 SUMO: yeast Mot1-301 growth rescue at high temperature, primary screen, SUMOylation pathway inhibitor project, S. cerevisiae, ATP luminescence, 38.5C. S. cerevisiae Mot1-301 growth rescue; percent above DMSO median, 100 means doubled. growth rescue, % at 18.8 µM. 320,000 compounds, 1% hits. AID 2716, 2010;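 active means every valid replicate shows activation above 250% relative to neutral control wells; inactive means the rest, any valid replicate at or below 250%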;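 further: OY570 slx delta 5 strain wells were the positive control but not used for scaling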
AHR activator: AHR activators, primary screen, cell-based, luminescence, luciferase reporter, human | Aryl hydrocarbon receptor (Homo sapiens), P35869 | AHR-responsive luciferase reporter cells | activation, % at 5 µM | 320,000 compounds, 2.5% hits; in the data active means activation above about 47%;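 further: 0% = vehicle wells and 100% = reference agonist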
GRIN3A LBD mod: binders of NR3A ligand-binding domain, primary screen, biophysical, differential scanning fluorimetry, uHTS | Glutamate receptor ionotropic, NMDA 3A (GRIN3A) ligand-binding domain | 340,000 compounds, 2.5% hits | Tm shift relative to glycine control, % at 25 µM | NR3A LBD differential scanning fluorimetry, Tm shift; 0% = protein alone, 100% = glycine-bound protein;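 active means melting temperature shift of at least 10% of the positive control shift, at one fixed dose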
H9c2 protect: cardioprotection against H2O2-induced cell death, primary screen, uHTS, H9c2 cells, ATPLite luminescence. H9c2 cardiomyocytes, H2O2 injury protection, 2 h. protection from H2O2 cell death, % at 20 µM. 360,000 compounds, 0.63% hits. AID 588492, 2011;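 active means compounds giving at least 50% protection of heart cells from peroxide-induced death in the single-dose screen, raw or plate-pattern-corrected value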;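 further: 0% = DMSO wells with peroxide and 100% = DMSO wells without peroxide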
* = called active by the depositor; · = no result given. Hits are enriched below; roughly 6.2% of the tested compounds scored in any of these assays.

SMILES	AI-2 QS mod	NTR1 agonist	Mot1-301 SUMO	AHR activator	GRIN3A LBD mod	H9c2 protect
Cc1ccc2c(c1)[C@H]1[C@H](CO2)[C@H](c2ccccc2)[C@]2(C)C(=O)Nc3ccccc3C(=O)N12	·	2	341*	3	-2	-4
Cc1ccc(/C=N/NC(=O)c2nnn(-c3nonc3N)c2CSc2ccc(Cl)cc2)cc1	8	6	5	4	26*	4
Cc1c(C(=O)N2CCc3ccccc3C2)oc2ccccc12	45	5	0	59*	0	-4
CC(CCCCCCCCC(=O)O)N(CCO)C(=O)OC(C)(C)C (stereo unspecified)	·	-2	5	0	4	5
Cc1cc(C)nc(Nc2nc(C)c3cc4c(cc3n2)OCO4)n1	-2	-2	0	49*	1	0
COc1ccc(NC(=O)CSc2nnnn2-c2ccc(OC)cc2)cc1	14	2	-11	5	6	-1
C[N+](C)(C)CCN(Cc1ccc(Cl)cc1)c1ccccn1	1	-2	8	-2	-1	0
c1ccc(-c2nc3ccccc3o2)nc1	24	2	-25	21	1	-12
COc1ccc2cc(C(=O)N3CCc4ccccc43)[nH]c2c1	1	7	3	82*	0	-15
CCCCC(=O)N(C)c1c(CC)nc2c(OCC(=O)N(C)C)cccn12	·	·	·	·	·	4
O=C1OC(c2ccc(O)cc2)(c2ccccc2O)c2ccccc21 (stereo unspecified)	·	·	·	·	-5	-2
O=C(CN1CCCc2ccccc21)N/N=C/c1c(O)ccc2ccccc12	10	4	-1	38	9	40
S=c1[nH]c2ccc(Cl)cc2[nH]1	11	0	·	12	0	12
COc1ccc(-c2csc(NC(=O)c3c(C)noc3C)n2)cc1OC	·	·	·	·	·	7
Clc1cccc(-c2csc(Nc3cccnc3)n2)c1	139	6	228	41	29*	0
CC(=O)NC(c1cccc(F)c1)c1nc(-c2ccoc2)cs1 (stereo unspecified)	·	·	·	·	·	12
COc1ccc(OC)c(C(=O)COC(=O)c2ccc([N+](=O)[O-])o2)c1	·	2	6	0	2	54*
CS(=O)(=O)N(Cc1ccc(C(=O)NCCSc2ccccn2)cc1)c1ccccc1	18	6	0	5	5	62*
CN1CCN(c2ccccc2NC(=O)c2ccc(-c3cccc(Cl)c3)o2)CC1	17	5	1	61*	-7	21
COc1cc2cc(-c3ccc(O)cc3O)nc(C)c2cc1OC	18	9	10	48*	29*	71*
CCOC(=O)C1CCN(CC(C)(C)NS(=O)(=O)c2ccc(Cl)cc2)CC1	9	4	338*	-2	-3	-5
COC(=O)c1cc(Br)ccc1NC(=O)Nc1ccccc1	7	2	-5	0	-13	1
O=C(Nc1ccc(Cl)cc1F)c1cc(S(=O)(=O)N2CCCCC2)ccc1F	-1	-1	133	5	13*	-7
Cc1ccc(S(=O)(=O)c2cnc3cc(C)nn3c2N)cc1	-90*	-1	-7	1	1	10
CCOc1ccc(N2C(=O)/C(=C\c3ccc(OC)c(O)c3)S(=O)(=O)C2c2cccc([N+](=O)[O-])c2)cc1 (stereo unspecified)	7	-1	13	4	1	7
SMILES	AI-2 QS mod	NTR1 agonist	Mot1-301 SUMO	AHR activator	GRIN3A LBD mod	H9c2 protect
N/C(=N\OC(=O)c1ccc(Cl)cc1Cl)c1ccc(Cl)cc1	49	0	6	24	18*	-29
CN(CC(=O)Nc1ccc(Cl)c(C(F)(F)F)c1)C(=O)CCN1C(=O)C2CC=CCC2C1=O (stereo unspecified)	5	4	-2	-2	-1	-11
COc1ccccc1CN1CC(C(=O)NCc2nccn2C)CCC1=O (stereo unspecified)	34	0	-9	0	-3	5
COc1ccc(C(=O)N(Cc2ccco2)Cc2cc3cc(C)ccc3[nH]c2=O)cc1OC	15	-1	-23	3	0	17
S=c1[nH]nc(-c2cccnc2)n1Cc1ccccc1	-34	-1	365	3	0	0
CCOC(=O)C1CCCN(C(=O)c2cc3c(-c4cccc(OC)c4)nn(C)c3s2)C1 (stereo unspecified)	·	-1	7	-1	-2	14
COc1ccc(N2CCN(C3CCCN(Cc4ccc(F)cc4Cl)C3)CC2)cc1 (stereo unspecified)	7	1	-1	4	-1	-2
Cc1ccc(C(=O)NNC(=S)NC(=O)c2ccc(Cl)cc2)cc1	-127*	10	119	3	-20	18
Cc1ccc(NC(=O)Cn2nnc(C(=O)Nc3ccc(F)c(Cl)c3)c2N)cc1	19	2	119	6	32*	2
CCC(=O)N(C)/C=C1\Sc2ccccc2C1=O	5	0	121	17	2	2
Clc1ccc(Nc2ncnc3c2cnn3-c2ccccc2)cc1	-14	6	23	-9	2	-38
COc1ccc(Cl)cc1CC1(C)C(=O)Nc2c(Cl)cccc21 (stereo unspecified)	·	·	·	·	·	-12
C/C(=N\N1CCN(Cc2ccccc2Cl)CC1)c1ccc(F)cc1	-4	3	26	0	-3	4
CCCCNS(=O)(=O)c1ccc(Br)cc1N1CCC[C@H]1CO	·	1	·	·	0	-6
O=C(Nc1ccc(F)c(Cl)c1)C1Cc2c(-c3ccccc3Oc3ccccc3)ccnc2O1 (stereo unspecified)	·	·	·	·	·	-12
CN1C(=O)Cc2cc(S(=O)(=O)N3CCN(c4ccccc4F)CC3)ccc21	14	0	20	-2	-3	-3
CCc1nn2cc(C(=O)c3cc(Cl)ccc3O)cnc2c1-c1ccc(F)cc1	19	4	279	4	27*	-28
COc1cc(O)oc1C=Nc1ccc(C(F)(F)F)cc1	16	0	22	54*	-3	14
CC(C)CSc1nnc2c3ccccc3n(C)c2n1	-7	4	-12	57*	0	-9
COC(=O)c1c(C(=O)OC)c2ccncn2c1Cl	9	1	11	74*	-2	-4
OC(COc1ccc2ccccc2c1Br)Cn1cnc(-c2ccccc2)c1 (stereo unspecified)	15	12	·	7	14*	5
Cc1ccc(Nc2nnc(SC/C(O)=C(\C#N)c3nc4ccccc4[nH]3)s2)c(C)c1	25	3	-11	55*	13*	10
